Data reported in PubChem BioAssay (NCATS).
Several values for one entry are separate records, joined by “and”; a condition that tells them apart may be missing. Equal entries are not always repeated. Results filed as inconclusive are left out. Some structures have more than one record in an assay (separate samples or runs), and their calls can disagree. Activity calls are given as the source filed them. Unless noted, calls follow the shape of the dose curve; as a rule, active = well fitted curve in either direction with a large enough effect (not every such curve was filed as active); inconclusive = small, poorly fitted or top-dose-only effect, or another doubt; inactive = flat fitted curve, though single readings scatter.

Columns and labels:
[1] = AP1 Signaling Pathway (AID 357); settings: ME-180 AP-1-bla reporter, EGF-induced, beta-lactamase ratio, 5 h;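 also: ME-180 reporter cells stimulated with EGF at its EC50 level; % is scaled to controls: 0 for no effect and ±100 for the full control effect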
Procedure, shortened: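 AP-1-bla ME-180 cells, Opti-MEM + 0.5% dialyzed FBS, plated overnight 37 °C. Cpd titration + EC50 EGF, 5 h 37 °C. CCF4 2.5 h RT; ex 405, em 460/530 ratio → %activity, AC50.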

[2] = molecular target: Cytochrome P450 1A2 (Homo sapiens) (UniProt P05177); experiment: p450-cyp1a2 (AID 410; calls by dose curve; also: potency is read from the fitted curve at half-maximal effect;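 as to activity change, negative = inhibition: -100% = full effect of reference inhibitor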)
Procedure, shortened: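 Human CYP1A2 (20nM) demethylated Luciferin-ME at its Km (100uM) in 100mM KPO4. After 10 min compound preincubation, NADPH regeneration ran the reaction 60 min at room temperature. Luciferin was read by luminescence, normalized to 57 uM furafylline.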

[3] = Stat Signaling Pathway (AID 446); settings: ME-180 SIE beta-lactamase reporter, IL-6 stimulated, 5 h;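 also: ME-180 cervical cancer cells given 40 pM IL-6 alongside compound; SIE-controlled beta-lactamase reporter measured as 460/530 nm FRET emission ratio; % is scaled to controls: 0 for no effect and ±100 for the full control effect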
Procedure, shortened: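 Screening format detects activators and inhibitors alike: ME-180 SIE-bla cells stimulated at 40 pM IL-6 for 5 hrs with compound, then dual-emission beta-lactamase read at 405 nm excitation.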

[4] = molecular target: Mitogen-activated protein kinase 10 (Mus musculus) (UniProt Q61831); experiment: JNK3 AlphaScreen Assay (AID 530);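 also: kinase came from lysate of stimulated human HepG2 cells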; also: potency is read from the fitted curve at half-maximal effect
Procedure, shortened: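 JNK3 came from HepG2 lysates pre-activated with IL-1beta and TNF-alpha and phosphorylated biotinylated GST-cJun (1-79) at 10 uM ATP, pH 7.6, room temperature. Compounds were titrated. AlphaScreen signal used anti-phospho-cJun (Ser73) antibody.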

[5] = molecular target: 3',5'-cyclic-AMP phosphodiesterase 4B (Homo sapiens) (UniProt Q07343); experiment: qHTS Assay for Inhibitors of PDE-IV (AID 607; active = well fitted activation curve with a large enough effect in the main read-out, with a control signal flat, not every such curve was filed as active; also: % of control where 0% means no effect)
Procedure, shortened: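 The readout is membrane depolarisation from a cAMP-sensing CNG channel, detected with a potential dye at ex 535/em 590. Cells were HEK293-derived (endogenous PDE-IV) at 1000 cells/well, titrated up to 22.9 uM final.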

[6] = qHTS Assay for Lipid Storage Modulators (AID 1519; calls by dose curve); settings: Drosophila S3 cells, BODIPY lipid droplet/cell ratio, laser cytometry, cells loaded with oleic acid; for activity change, negative = inhibition: at 25.7 µM (top of the series)
Procedure, shortened: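 Cells seeded at 5,000 per well were treated with compounds over a concentration series and loaded with oleic acid (400 uM, as added). Lipid droplet fluorescence (488 nm excitation, 500-530 nm channel) was read by laser-scanning cytometry and normalized to 20 uM Triacsin C.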

[7] = molecular target: ATP-dependent 6-phosphofructokinase (Trypanosoma brucei brucei) (UniProt O15648); experiment: qHTS Assay to Find Inhibitors of T. brucei phosphofructokinase: hit validation (AID 492961; active = well fitted curve in the direction sought with a large enough effect; an effect the other way counts as inactive or inconclusive;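 also: luminescence reports ADP formed as PFK phosphorylates fructose-6-phosphate with ATP; % is scaled to controls: 0 for no effect and ±100 for the full control effect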)
Procedure, shortened: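 Reaction: 0.1 M triethanolamine pH 8.0, 5 mM MgCl2, F6P 0.5 mM, ATP 0.1 mM, PFK 1.25 nM, 45 min RT. Read-out: ADP-Glo luminescence. Analysis: concentration-response fits, classed by r2 and efficacy.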

[8] = qHTS profiling for inhibitors of Plasmodium falciparum proliferation (AID 504749; active = well fitted curve in the direction sought with a large enough effect; an effect the other way counts as inactive or inconclusive; also: nearly all actives have a fitted effect of over 60% in size; also: potency is read from the fitted curve at half-maximal effect;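 as to activity, negative = inhibition: 0% = DMSO vehicle and full inhibition = artemisinin control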); settings: P. falciparum in erythrocytes, SYBR Green DNA, 72 h
Procedure, shortened: (§1)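 P. falciparum-infected erythrocytes (0.3% parasitemia, 2.5% hematocrit final) were exposed to compounds for 72 h at 37 C in 5% CO2, then lysed with SYBR Green buffer overnight at room temperature; parasite DNA fluorescence was normalized to artemisinin and DMSO controls.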

CP238 = experiment: as above; settings: P. falciparum in erythrocytes, SYBR Green DNA, 72 h; series mostly up to 12.8 µM
Procedure, shortened: as §1

CP250 = experiment: as above; settings: P. falciparum in erythrocytes, SYBR Green DNA, 72 h; series mostly up to 12.8 µM
Procedure, shortened: as §1

CP262 = experiment: as above; settings: P. falciparum in erythrocytes, SYBR Green DNA, 72 h; series mostly up to 12.8 µM
Procedure, shortened: as §1

CP265 = experiment: as above; settings: P. falciparum in erythrocytes, SYBR Green DNA, 72 h; series mostly up to 12.8 µM
Procedure, shortened: as §1

FAB9 = experiment: as above; settings: P. falciparum in erythrocytes, SYBR Green DNA, 72 h; series mostly up to 12.8 µM
Procedure, shortened: as §1

JCK = experiment: as above; settings: P. falciparum in erythrocytes, SYBR Green DNA, 72 h; series mostly up to 12.8 µM
Procedure, shortened: as §1

PC49 = experiment: as above; settings: P. falciparum in erythrocytes, SYBR Green DNA, 72 h; series mostly up to 12.8 µM
Procedure, shortened: as §1

[9] = NFAT Signaling Pathway (AID 444); settings: Jurkat NFAT-bla M1, carbachol, beta-lactamase ratio, 5 h;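 also: carbachol stimulus at about its EC50 of 1 µM final; % is scaled to controls: 0 for no effect and ±100 for the full control effect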
Procedure, shortened: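 Jurkat cells carrying an NFAT-driven β-lactamase reporter and co-transfected muscarinic M1 receptor were treated with compound plus carbachol (1 uM final, an EC50 level) for 5 h at 37 °C. CCF4 loading followed for 1 h at RT; 460/530 nm ratio gave %activity.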

[10] = molecular target: Glucocorticoid receptor (Homo sapiens) (UniProt P04150); experiment: GR-GFP Redistribution (AID 450;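 active = compounds whose dose series gives a full or clear partial fitted curve of increased nuclear translocation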; also: potency is read from the fitted curve at half-maximal effect); settings: U2OS GR-GFP nuclear translocation, laser cytometry, 2 h
[11] = molecular target: Glucocorticoid receptor (Homo sapiens) (UniProt P04150); experiment: GR-EFC Redistribution (AID 451; calls by dose curve; also: potency is read from the fitted curve at half-maximal effect); settings: CHO-K1 GR-EFC translocation, beta-gal luminescence, 2 h
Procedure, shortened: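 CHO-K1 cells stably expressing nuclear-localized β-gal enzyme acceptor and GR fused C-terminally to the enzyme donor fragment; ligand-driven nuclear translocation restores β-gal by complementation. Compounds titrated up to 46 uM final, 2 h at 37 °C; luminescence read.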

[12] = molecular target: Ubiquitin carboxyl-terminal hydrolase 1 (Homo sapiens) (UniProt O94782); experiment: Inhibitors of USP1/UAF1: Pilot qHTS (AID 504865; active = well fitted curve in the direction sought with a large enough effect; an effect the other way counts as inactive or inconclusive; also: nearly all actives have a fitted effect of over 35% in size; also: potency is read from the fitted curve at half-maximal effect)
Procedure, shortened: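 Kinetic fluorescence assay: 1nM USP1/UAF1, 15 min compound preincubation, then 150nM Ub-Rho; 480/540 nm.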

AS120 = experiment: qHTS profiling for inhibitors of Plasmodium falciparum proliferation (AID 504749); also: nearly all actives have a fitted effect of over 60% in size; also: potency is read from the fitted curve at half-maximal effect;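 as to activity, negative = inhibition: 0% = DMSO vehicle and full inhibition = artemisinin control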; settings: P. falciparum in erythrocytes, SYBR Green DNA, 72 h; series mostly up to 28.7 µM
Procedure, shortened: as §1

[13] = measured here: cell count channel max response
[14] = measured here: lipid channel max response

Ubiquitin carboxyl-terminal hydrolase 1 (Homo sapiens), sequence (O94782 whole entry, looked up): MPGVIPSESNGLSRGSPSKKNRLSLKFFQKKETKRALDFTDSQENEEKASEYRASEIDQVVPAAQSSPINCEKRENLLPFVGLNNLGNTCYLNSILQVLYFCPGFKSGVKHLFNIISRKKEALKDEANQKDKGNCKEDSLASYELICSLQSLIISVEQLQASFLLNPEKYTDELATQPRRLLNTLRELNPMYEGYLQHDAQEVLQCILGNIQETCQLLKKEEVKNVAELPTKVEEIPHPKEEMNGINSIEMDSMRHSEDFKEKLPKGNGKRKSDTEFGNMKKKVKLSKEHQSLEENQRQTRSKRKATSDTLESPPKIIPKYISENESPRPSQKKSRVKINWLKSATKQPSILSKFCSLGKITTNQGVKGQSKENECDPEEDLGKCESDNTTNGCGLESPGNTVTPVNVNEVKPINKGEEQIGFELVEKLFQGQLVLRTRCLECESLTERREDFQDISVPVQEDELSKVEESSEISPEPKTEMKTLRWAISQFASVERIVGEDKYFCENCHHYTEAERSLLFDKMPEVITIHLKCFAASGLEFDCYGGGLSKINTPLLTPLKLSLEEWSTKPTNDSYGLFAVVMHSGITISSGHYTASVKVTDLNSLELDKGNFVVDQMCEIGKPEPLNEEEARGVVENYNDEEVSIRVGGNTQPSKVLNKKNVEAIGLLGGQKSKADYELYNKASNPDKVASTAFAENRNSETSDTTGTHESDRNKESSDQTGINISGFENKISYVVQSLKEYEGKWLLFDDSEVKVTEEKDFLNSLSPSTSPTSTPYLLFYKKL
Cytochrome P450 1A2 (Homo sapiens), sequence (P05177 whole entry, looked up): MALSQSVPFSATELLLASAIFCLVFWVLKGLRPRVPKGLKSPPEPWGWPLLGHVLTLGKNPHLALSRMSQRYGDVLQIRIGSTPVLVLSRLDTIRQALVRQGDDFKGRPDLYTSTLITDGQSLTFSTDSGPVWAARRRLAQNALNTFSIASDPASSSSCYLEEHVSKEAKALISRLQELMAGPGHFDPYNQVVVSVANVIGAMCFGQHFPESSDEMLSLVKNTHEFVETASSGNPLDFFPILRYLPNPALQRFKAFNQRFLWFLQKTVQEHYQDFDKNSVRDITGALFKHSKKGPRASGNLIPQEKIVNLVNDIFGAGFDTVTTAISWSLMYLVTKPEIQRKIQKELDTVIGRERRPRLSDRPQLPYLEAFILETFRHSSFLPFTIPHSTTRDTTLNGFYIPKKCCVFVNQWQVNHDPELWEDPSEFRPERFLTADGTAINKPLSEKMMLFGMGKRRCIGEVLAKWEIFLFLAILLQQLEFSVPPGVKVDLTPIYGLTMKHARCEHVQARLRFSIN
3',5'-cyclic-AMP phosphodiesterase 4B (Homo sapiens), sequence (Q07343 whole entry, looked up): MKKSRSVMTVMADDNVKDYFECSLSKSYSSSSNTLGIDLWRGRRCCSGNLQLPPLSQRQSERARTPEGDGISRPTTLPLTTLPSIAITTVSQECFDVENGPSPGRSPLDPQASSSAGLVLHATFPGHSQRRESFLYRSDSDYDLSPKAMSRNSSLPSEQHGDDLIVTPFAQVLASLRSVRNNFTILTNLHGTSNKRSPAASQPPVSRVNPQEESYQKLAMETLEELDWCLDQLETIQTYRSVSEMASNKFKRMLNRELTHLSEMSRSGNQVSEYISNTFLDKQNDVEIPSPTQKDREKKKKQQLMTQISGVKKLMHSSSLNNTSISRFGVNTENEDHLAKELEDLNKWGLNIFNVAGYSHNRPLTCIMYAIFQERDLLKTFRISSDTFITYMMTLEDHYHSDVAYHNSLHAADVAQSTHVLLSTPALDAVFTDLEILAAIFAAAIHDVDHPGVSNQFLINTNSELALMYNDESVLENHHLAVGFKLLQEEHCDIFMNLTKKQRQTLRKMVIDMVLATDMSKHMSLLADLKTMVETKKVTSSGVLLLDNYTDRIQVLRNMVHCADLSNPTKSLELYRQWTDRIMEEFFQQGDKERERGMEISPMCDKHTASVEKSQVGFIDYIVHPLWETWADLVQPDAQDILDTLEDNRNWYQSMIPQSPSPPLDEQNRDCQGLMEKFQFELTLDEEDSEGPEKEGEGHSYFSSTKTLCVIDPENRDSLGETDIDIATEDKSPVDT
Glucocorticoid receptor (Homo sapiens), sequence (P04150 whole entry, looked up, the tested form may be a part): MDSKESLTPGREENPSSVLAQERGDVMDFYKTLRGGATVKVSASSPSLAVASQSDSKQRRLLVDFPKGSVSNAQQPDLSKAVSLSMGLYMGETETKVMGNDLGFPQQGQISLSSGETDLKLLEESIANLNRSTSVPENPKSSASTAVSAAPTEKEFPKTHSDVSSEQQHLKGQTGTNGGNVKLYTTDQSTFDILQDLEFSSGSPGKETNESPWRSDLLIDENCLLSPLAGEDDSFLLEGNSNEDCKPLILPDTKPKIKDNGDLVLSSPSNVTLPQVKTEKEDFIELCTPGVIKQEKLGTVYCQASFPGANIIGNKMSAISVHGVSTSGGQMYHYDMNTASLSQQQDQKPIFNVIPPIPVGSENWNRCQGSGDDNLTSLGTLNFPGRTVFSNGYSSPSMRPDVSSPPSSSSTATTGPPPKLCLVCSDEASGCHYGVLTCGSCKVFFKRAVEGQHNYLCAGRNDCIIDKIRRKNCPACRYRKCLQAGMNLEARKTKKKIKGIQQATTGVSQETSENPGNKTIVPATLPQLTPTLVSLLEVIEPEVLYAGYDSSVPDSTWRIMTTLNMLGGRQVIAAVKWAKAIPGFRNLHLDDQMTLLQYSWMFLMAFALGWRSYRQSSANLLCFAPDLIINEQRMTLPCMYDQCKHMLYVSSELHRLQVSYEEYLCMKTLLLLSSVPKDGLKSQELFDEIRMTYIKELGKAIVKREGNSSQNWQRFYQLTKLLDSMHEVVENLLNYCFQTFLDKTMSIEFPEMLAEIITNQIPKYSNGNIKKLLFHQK
ATP-dependent 6-phosphofructokinase (Trypanosoma brucei brucei), sequence (O15648 whole entry, looked up): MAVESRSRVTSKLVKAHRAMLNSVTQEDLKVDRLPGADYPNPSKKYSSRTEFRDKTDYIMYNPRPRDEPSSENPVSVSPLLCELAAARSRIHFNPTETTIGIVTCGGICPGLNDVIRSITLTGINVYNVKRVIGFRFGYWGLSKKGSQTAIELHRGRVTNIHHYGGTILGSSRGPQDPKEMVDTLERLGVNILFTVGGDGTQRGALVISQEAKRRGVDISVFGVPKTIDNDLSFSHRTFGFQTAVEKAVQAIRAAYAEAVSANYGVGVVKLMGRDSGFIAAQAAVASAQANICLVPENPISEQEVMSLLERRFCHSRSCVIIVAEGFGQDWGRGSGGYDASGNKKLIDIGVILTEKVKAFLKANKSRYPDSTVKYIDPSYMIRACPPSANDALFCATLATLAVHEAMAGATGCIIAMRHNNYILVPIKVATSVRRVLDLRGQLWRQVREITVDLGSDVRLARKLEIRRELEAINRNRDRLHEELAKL

SMILES: C[C@@H](CN(C)C)CN1c2ccccc2CCc2ccccc21
- activity change, negative = inhibition ([1]; at 17.2 µM (top of the series)): 77.9% [activator] (active)
- activity change, negative = inhibition ([1]; at 38 µM (top of the series)): 90.9% [activator] (active)
- Potency [2]: inactive
- activity, negative = inhibition ([3]; at 17.2 µM (top of the series)): 1.59% (inactive)
- activity, negative = inhibition ([3]; at 38 µM (top of the series)): -7% (inactive)
- Potency [4]: inactive
- Potency [5]: inactive
- activity change, negative = inhibition [6]: -5.99% (inactive)
- max response [6, 13]: -11.8%
- max response [6, 14]: -16.4%
- outcome [7]: inactive
- activity, negative = inhibition ([8]; at 12.8 µM (top of the series), parasite line A): -6.2% (inactive)
- Potency (CP238): inactive
- Potency (CP250): inactive
- Potency (CP262): inactive
- Potency (CP265): inactive
- Potency (FAB9): inactive
- Potency (JCK): inactive
- Potency (PC49): inactive

SMILES: C[C@@]12C[C@@H](O)[C@H]3[C@@H](CCC4=CC(=O)CC[C@]43C)[C@H]1CC[C@H]2C(=O)CO
- activity change, negative = inhibition ([1]; at 17.2 µM (top of the series)): 4.07% (inactive)
- activity change, negative = inhibition ([1]; at 38 µM (top of the series)): -3.18% (inactive)
- activity change, negative = inhibition ([9]; at 17.2 µM (top of the series)): 0.118% (inactive)
- activity change, negative = inhibition ([9]; at 38 µM (top of the series)): -0.571% (inactive)
- activity, negative = inhibition ([3]; at 17.2 µM (top of the series)): -0.637% (inactive)
- activity, negative = inhibition ([3]; at 38 µM (top of the series)): -1.77% (inactive)
- Potency [10]: 74.2 nM (active) and 8.8 nM (active)
- Potency [11]: 179 nM (active)
- Potency [5]: inactive
- activity change, negative = inhibition [6]: -3.75% (inactive)
- max response [6, 13]: -3.56%
- max response [6, 14]: -9.53%
- Potency [12]: inactive

SMILES: C[C@@]12CC[C@@H]3c4ccc(O)cc4CC[C@H]3[C@H]1CC[C@H]2O
- activity change, negative = inhibition ([1]; at 17.2 µM (top of the series)): -5.6% (inactive)
- activity change, negative = inhibition ([1]; at 38 µM (top of the series)): -13.9% (inactive)
- activity change, negative = inhibition ([9]; at 17.2 µM (top of the series)): -19.1% (inactive)
- activity change, negative = inhibition ([9]; at 38 µM (top of the series)): -4.36% (inactive)
- activity, negative = inhibition ([3]; at 17.2 µM (top of the series)): -28.8% (inactive)
- activity, negative = inhibition ([3]; at 38 µM (top of the series)): -19.1% (inactive)
- Potency [10]: > 46 µM (inactive) and > 20.6 µM (inactive)
- Potency [11]: > 46 µM (inactive) and > 20.6 µM (inactive)
- Potency [4]: inactive
- Potency [5]: inactive
- activity change, negative = inhibition [6]: -0.875% (inactive)
- max response [6, 13]: -11.7%
- max response [6, 14]: -11.1%
- Potency [12]: inactive

SMILES: CN(C)CCO[C@](C)(c1ccccc1)c1ccccn1
- activity change, negative = inhibition ([1]; at 17.2 µM (top of the series)): 4.7% (inactive)
- activity change, negative = inhibition ([1]; at 38 µM (top of the series)): 3.93% (inactive)
- Potency [2]: inactive
- activity, negative = inhibition ([3]; at 17.2 µM (top of the series)): -3.9% (inactive)
- activity, negative = inhibition ([3]; at 38 µM (top of the series)): 8.94% (inactive)
- Potency [4]: inactive
- Potency [5]: inactive
- activity change, negative = inhibition [6]: 0.849% (inactive)
- max response [6, 13]: 16.6%
- max response [6, 14]: 17.9%
- Potency [12]: inactive

SMILES: CCN(CC)CCC[C@H](C)Nc1c2ccc(Cl)cc2nc2ccc(OC)cc12
- activity change, negative = inhibition ([1]; at 17.2 µM (top of the series)): 28.6% (inactive)
- activity change, negative = inhibition ([1]; at 38 µM (top of the series)): 21.9% (inactive)
- Potency [2]: 2 µM (active) and 1 µM (active)
- Potency [4]: inactive
- Potency [5]: inactive
- activity change, negative = inhibition [6]: -0.0943% (inactive)
- max response [6, 13]: -11.8%
- max response [6, 14]: -13%
- outcome [7]: inactive
- Potency [12]: 31600 nM (active)
- Potency ([8]; parasite line A): 224 nM (active)
- Potency ([8]; parasite line B): 282 nM (active)
- Potency (AS120): 794 nM (active)
- Potency (CP238): 1120 nM (active)
- Potency (CP250): 447 nM (active)
- Potency (CP262): 426 nM (active)
- Potency (CP265): 891 nM (active)
- Potency (FAB9): 447 nM (active)
- Potency (JCK): 3160 nM (active)
- Potency (PC49): 1580 nM (active)

SMILES: CN1CCc2cccc3c2[C@@H]1Cc1ccc(O)c(O)c1-3
- activity change, negative = inhibition ([1]; at 17.2 µM (top of the series)): -20.2% (inactive)
- activity change, negative = inhibition ([1]; at 38 µM (top of the series)): -26.6% (inactive)
- activity change, negative = inhibition ([9]; at 17.2 µM (top of the series)): -6.25% (inactive)
- activity change, negative = inhibition ([9]; at 38 µM (top of the series)): -15.4% (inactive)
- activity, negative = inhibition ([3]; at 17.2 µM (top of the series)): 1.07% (inactive)
- activity, negative = inhibition ([3]; at 38 µM (top of the series)): -10.2% (inactive)
- Potency [10]: > 46 µM (inactive) and > 20.6 µM (inactive)
- Potency [11]: > 46 µM (inactive) and > 20.6 µM (inactive)
- Potency [4]: inactive and 15.8 µM (active)
- Potency [5]: inactive
- activity change, negative = inhibition [6]: 2.32% (inactive)
- max response [6, 13]: 2.96%
- max response [6, 14]: 6.43%
- Potency [12]: inactive
